# Laboratory results from PubChem BioAssay AID1345082 (National Center for Advancing Translational Sciences (NCATS), 2018).
# Hit rate of the full screen: of about 94,000 compounds, about 4,000 (4.3%) were called active. Not shown: some 29% with an inconclusive outcome. The call rests on the fitted dose curve; in most records, active means well fitted inhibition curve with a large enough effect; inconclusive means small, poorly fitted or top-dose-only effect; inactive means no such curve, though single readings can be large or run the other way. The list comes from a sample in which actives are over-represented; it also holds similar structures and randomly drawn compounds. A call without a number means that no potency is given here.
# Experiment: Cytotoxic Profiling in NIH 3T3 Cell Line of Diverse Libraries Using Quantitative High-Throughput Screening; further: nearly all actives have a fitted effect of over 55% in size
# Conditions: NIH 3T3 viability, CellTiter-Glo ATP luminescence, 48-72 h; series mostly up to 96.7 µM
# Summary of the method: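 Cytotoxicity is measured as loss of cellular ATP: NIH 3T3 cells (400/well) are exposed to compound for 48 or 72 hr at 37 °C, then CellTiter-Glo luminescence is imaged after 10 min at room temperature.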
# Potency means the concentration at half of the fitted maximal effect.
row,Structure (SMILES),Potency
1,COC(=O)CNC(=O)NC1CCN(C(=O)N2CC3CC(C2)[C@H]2CCCC(=O)N2C3)CC1 (stereo not given in full),inactive
2,COc1ccccc1-n1c(=O)c(C(=O)N2CCN([S+](C)(=O)[O-])CC2)nc2cccnc21,inactive
3,COc1ccc(-c2[nH]ncc2CN2CCCC(C(=O)NCc3ccccc3)CCNC(=O)CC2)cc1 (stereo not given),inactive
4,CCN1CC(C(=O)NCC2(c3ccccc3F)CCCC2)CC1=O (stereo not given),inactive
5,CCOCCNC(=O)C1CCCCN1Cc1ccc(-c2cc(F)ccc2OC)cc1 (stereo not given),39.8 µM (active)
6,C[C@]1(CO)[C@H]2Cc3sc(NC(=O)C4CCC4)nc3[C@@H](CC(=O)N3CCCCC3)[C@]2(C)CC[C@H]1O,inactive
7,O=C1CC(c2ccccc2)N(Cc2cn[nH]c2-c2ccc(F)cc2)CCCCCN1 (stereo not given),39.8 µM (active)
8,COc1ccc(Cn2c(C3CCN(C(=O)Cc4ccsc4)CC3)n[nH]c2=O)cc1,inactive
9,COc1ccc2ccc(OCc3nc(C(=O)N4CCC(=O)NCC4C)co3)cc2c1 (stereo not given),inactive
10,CN(CC1CCOCC1)C(=O)Cc1ccsc1,inactive
11,Cc1cc(Cl)ccc1-c1ccc(CN)cc1,31.6 µM (active)
12,CCNc1cc(N2CCC(CCC(=O)Nc3ccc(C)cc3C)CC2)ncn1,inactive
13,CNC(=O)CCN(C)c1nccc(-c2ccc(C)nc2C)n1,inactive
14,COc1ccc(-c2ccc(C(=O)NCc3ccc(F)cc3)cc2)nn1,inactive
15,CC1=C[C@@H](CNC(C)C)[C@H](C(C)C)C[C@H]1Cc1nnc(-c2ccc(N(C)C)cc2)o1,31.6 µM (active)
16,CC#CCn1cc2c3c(cccc31)[C@H](CC(C)C)N[C@H](C(=O)NCc1ccccc1OC)C2,31.6 µM (active)
17,COCC(=O)N[C@H]1CO[C@H]2[C@@H]1OC[C@@H]2Nc1nccc(C(C)(C)C)n1,inactive
18,O=C(c1cnccn1)N1CCC[C@H](n2c(=O)n(CC3CC3)c3cccnc32)C1,inactive
19,CN(C)C(=O)N1CCCC1C(=O)N1CCC(c2nc3ccncc3[nH]2)C1 (stereo not given),inactive
20,O=C(NCc1ccccc1)c1ccc2nc(-c3ccnc(Cl)c3)oc2c1,inactive
21,CC(C)CN1CCOC[C@H](Oc2ccc(S(C)(=O)=O)cc2)C1,inactive
22,COc1cc2c(cc1OC)C(CNC(=O)c1ccc(Cl)cc1)N(C(=O)Nc1ccccc1)CC2 (stereo not given),inactive
23,COc1ccc(N2Cc3c(NCc4cccs4)ncnc3N(C)CC2=O)cc1,inactive
24,Cc1noc(C2CC3(CCN(C(=O)c4cccnc4C)CC3)CN2C)n1 (stereo not given),inactive

row,Structure (SMILES),Potency
1,O=S(=O)(NCC1CNCCOC1)c1ccc(F)c(F)c1F (stereo not given),inactive
2,O=C(C1CCN(Cc2ccccc2-c2ccccc2F)CC1)N1CCC(c2ccccc2)CC1,31.6 µM (active)
3,COC(=O)c1ccc(CN2C(=O)[C@@H]3C[C@@H](O)CN3C3(CN(Cc4cccc(F)c4)C3)C2=O)cc1,inactive
4,CC1(C)[C@H](Cc2cc(CC3CCCCC3)on2)C[C@@H]1NC1CCOCC1,31.6 µM (active)
5,Cc1cc(Cn2cc3c4c(cccc42)[C@H](CC(C)C)N[C@H](C(=O)N2CCCCCC2)C3)no1,31.6 µM (active)
6,CC1(C)[C@H](Cc2cc(CC3CCCCC3)on2)C[C@@H]1NC(=O)C1CCC1,39.8 µM (active)
7,Cc1ccc(-n2cccn2)c(CN2CCC(CNS(C)(=O)=O)C2)c1 (stereo not given),inactive
8,Cc1ccncc1C(=O)N1CCC2(CC1)CC(c1ccccc1)C(=O)N2C (stereo not given),inactive
9,COCCN1CCN(C(=O)[C@@H]2Cc3cn(C)c4cccc(c34)[C@H](CC(C)C)N2)CC1,inactive
10,O=C(NCc1ccccc1)c1ccc2nnc(C3CC3)n2c1,inactive
11,COC[C@H]1NC(=O)CC[C@H]1C(=O)NCc1cccc(C(F)(F)F)c1,inactive
12,COCc1cc(C[C@@H]2CC[C@H](O)[C@@H](CN(CC3CCCCC3)CC3CCCCC3)O2)no1,inactive
13,Cc1cccc(Nc2nc(N)nc(CN3CCC4(CC3)OCCCC4O)n2)c1 (stereo not given),inactive
14,CC(C)NC(=O)N1CCN(CCCn2nc3n(c2=O)CCCC3)CC1,inactive
15,CC(C)NC(=O)C1CCC(=O)N1C1CCN(C(=O)C2CCCCC2)CC1 (stereo not given),inactive
16,COc1ccccc1-c1cnc(NC(=O)c2ccc(Cl)cc2)c2c1CCO2,79.4 µM (active)
17,O=C(CN1C(=O)C(c2ccccc2)=NC12CCCC2)Nc1ccc2c(c1)OCCO2,inactive
18,CN1C(=O)CCC2(CNC(=O)c3ccoc3)CCCC=C12 (stereo not given),inactive
19,CC(C)c1nc(CCn2cc(-c3cncnc3)nn2)cs1,inactive
20,Cc1cccc(C)c1NC(=O)CN1C(=O)NC(c2ccc(Cl)cc2)C2=C1COC2=O (stereo not given),inactive
21,Cc1ccccc1OCC(=O)N1CCC2(CC1)NC(=O)N(Cc1ccccc1)C2=O,inactive
22,CC1=C[C@@H](CNC(C)C)[C@H](C(C)C)C[C@H]1Cc1nnc(-c2ccc(C)cc2)o1,50.1 µM (active)
23,O=C(Cc1ccc(F)cc1)NC1CCN(c2cn[nH]c(=O)c2)CC1,inactive
24,Cc1ccc2c(c1)nc1n2[C@@H](CNC(=O)c2ccccc2)COC1,inactive

row,Structure (SMILES),Potency
1,COc1ccc2cc(-c3[nH]ncc3CN3CCN(c4cccc(C)n4)CC3)ccc2c1,28.2 µM (active)
2,CC1=C[C@@H](CN(CC2CC2)CC2CC2)[C@H](C(C)C)C[C@H]1Cc1nc2c(C)cccc2[nH]1,79.4 µM (active)
3,O=C(Cc1ccsc1)NCC1CCCCC(=O)N1 (stereo not given),inactive
4,CCNC(=O)c1ccccc1-c1ccc(O)cc1,inactive
5,COC1CN(c2cccc(F)c2)C12CCN(C1CCOCC1)CC2 (stereo not given),inactive
6,O=C(NCC(F)F)[C@@H]1CCCN1c1nccc(Nc2ccccc2Cl)n1,inactive
7,COc1ccccc1CN(C(=O)c1cccc(-c2noc(C)n2)c1)C1CC1,inactive
8,CCn1nc(C)c(-c2cc(C(=O)N3CCCCCCNC(=O)[C@@H]4CCCC[C@@H]43)no2)c1C,inactive
9,O=C(NCc1cccc(C(F)(F)F)c1)c1nn(CCOc2ccccc2)c2c1CNCC2,15.8 µM (active)
10,O=C(Nc1cccc(Cl)c1)C1CN(c2ccccc2)C(=O)N1 (stereo not given),inactive
11,CN(CCc1ccccn1)[C@H]1[C@@H]2OC[C@@H](O2)[C@@H](NC(=O)Nc2ccc(F)cc2)[C@@H]1O,inactive
12,CCOc1ccccc1CN1CCN(C2CCN(C(C)C)CC2)C(CCO)C1 (stereo not given),inactive
13,COc1ccc2[nH]cc(CCNC(=O)CC3=C4CCCCC4N(C)C3=O)c2c1 (stereo not given),inactive
14,Cc1noc(C)c1[S+](=O)([O-])N1CCCC2(CC(Cc3ccccc3)=NO2)C1 (stereo not given),inactive
15,CN1C(=O)c2cccn2CC1C(=O)NC1CCN(Cc2ccccc2)CC1 (stereo not given),inactive
16,O=C(C1CCCC1)N1CCCCC1c1nc(C2CC2)n[nH]1 (stereo not given),inactive
17,O=C(NCc1ccncc1)C1CC(=O)N(c2n[nH]c3ccccc23)C1 (stereo not given),inactive
18,COC(=O)[C@@H]1Cc2c([nH]c3ccccc23)[C@H]2C[C@H](NCCNC(C)=O)C[C@@H](c3ccc(C)cc3)N21,25.1 µM (active)
19,CCn1ccnc1CN(C)C1CCCN(CCc2ccccc2)C1 (stereo not given),inactive
20,COc1cccc(CCC(=O)N2CCCC2c2nc(C3CCOCC3)no2)c1 (stereo not given),inactive
21,CC(C)CNC(=O)c1nnn2c1COC(c1ccc(Br)cc1)C2 (stereo not given),inactive
22,Cc1cccc(-c2nc3ccc(C(=O)N4CCCCC4)cc3o2)n1,10 µM (active)
23,COC[C@@H]1[C@@H](NC(=O)Cc2nn(C)c(=O)c3ccccc23)[C@@H]2CCO[C@H]12,inactive
24,O=C(c1ccccc1F)N1CCC(c2nc(C3CCOCC3)no2)CC1,inactive

row,Structure (SMILES),Potency
1,Cc1ccc(-c2ccc3nnc(CNC(=O)c4ccncc4)n3n2)cc1C,inactive
2,COc1ccc2nc3n(c2c1)[C@@H](CNC(=O)c1cnccn1)COC3,inactive
3,COc1ccc(NC(=O)[C@@H]2C[C@@H](c3ccc(F)cc3)N(CCOc3ccccc3)C2)cn1,44.7 µM (active)
4,COc1cc(NC(=O)c2cc3c(N4CCSCC4)nc(C)cn3n2)cc(OC)c1,inactive
5,Cn1ncc2c(C(=O)NCC#N)cc(-c3cccc(C(F)(F)F)c3)nc21,inactive
6,CC(C)(C)c1csc(NC(=O)c2ccc3c(c2)OCCN(C2CCC2)C3)n1,79.4 µM (active)
7,COc1ccc(CNC(=O)c2cccc3c2CCN3C(=O)c2ccc(F)cc2)cc1OC,39.8 µM (active)
8,COc1ccc(O[C@H]2COCCN(Cc3nccn3C)C2)cc1,inactive
9,Cc1ccc(C(=O)NC2CCN(c3ccc4nnc(C)n4n3)C2)cc1 (stereo not given),inactive
10,O=c1cc(N2CCOCC2)oc2c(NCc3ccncc3)nccc12,44.7 µM (active)
11,Cc1ccccc1N1Cc2c(NCC(C)C)ncnc2N(C)CC1=O,inactive
12,CCN1CC2(CCN(Cc3c(OC)ccc(F)c3F)CC2)OC1=O,inactive
13,CC(C)C(=O)N1CCC2(CC1)OC(=O)N(Cc1ccccc1F)C2(C)c1ccccc1 (stereo not given),44.7 µM (active)
14,COc1cccc(NC(=O)Cn2c(=O)n(-c3ccc(F)cc3)c(=O)c3c2cc(C)n3C)c1,inactive
15,COc1ccc(CN2CCC3(CC2)OCCN(Cc2ccccc2F)C3=O)cc1O,inactive
16,CC(CO)Nc1ncnc2c1CN(C1CCCNCC1)C(=O)CN2C (stereo not given),inactive
17,O=C(c1ccc2c(c1)OCO2)N1CCC(n2c(=O)[nH]c3ccccc32)CC1,inactive
18,CCOc1ccccc1NC(=O)Cn1c(N2CCOCC2)nc(CC)cc1=O,inactive
19,COc1cccc(-c2cc(C(=O)Nc3cccc(Cl)c3)c3cnn(C)c3n2)c1,inactive
20,COc1ccc(CCNC(=O)c2nnn3cc(-c4ccccc4)[nH]c(=O)c23)cc1OC,inactive
21,O=C(CSc1ccncc1)N1CCCC(O)(CN2CCCC2)C1 (stereo not given),inactive
22,COC(=O)C1CCN(C(=O)CC[C@H]2CNC(=O)[C@@H]3[C@@H](CCN3Cc3cccs3)N2C)CC1,inactive
23,O=C1CCN(C(=O)Cc2c[nH]c3ccccc23)CCCCCCN1,inactive
